# Data reported in PubChem BioAssay AID1463 (National Center for Advancing Translational Sciences (NCATS), 2008).
# The campaign covered roughly 280,000 compounds. About 2,600 (0.93%) were called active. Inconclusive results (about 8%) are left out. Many of the other results were omitted from the sample, so actives are more common in it than they were. Unmarked numbers belong to inactive results. Calls follow the shape of the dose curve; as a rule, active = well fitted curve in the direction sought with a large enough effect; inconclusive = small, poorly fitted or top-dose-only effect; inactive = flat fitted curve, though single readings scatter.
# Assay: Counterscreen qHTS for Inhibitors of Tau Fibril Formation, Fluorescence Polarization; also: nearly all actives have a fitted effect of over 55% in size
# Details: tau K18 P301L Alexa594 fluorescence, heparin fibrillization; series mostly up to 57.7 µM; activity change, negative = decrease: at the top concentration
# Method in brief: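 Human tau K18 P301L (15 uM unlabeled, 0.24 uM Alexa 594-labeled) in 100 mM sodium acetate pH 7 with 20 uM heparin, 6 hr at 37 C. ThT 30 uM added, 1 hr ambient; Alexa 594 FP and total fluorescence read at 555/632 nm.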
# % is scaled to controls: 0 for no effect and ±100 for the full control effect; potency is read from the fitted curve at half-maximal effect; tags tell the direction and shape of the fitted curve or compound fluorescence and quenching.
Structure (SMILES),"activity change, negative = decrease",Potency
COc1cccc(C(=O)Nc2ccc3nc4n(c(=O)c3c2)CCCCC4)c1,-19.2%,–
Cc1csc(NC(=O)Nc2ccccc2[N+](=O)[O-])n1,-19.4%,–
Cn1c(=O)c2c(nc(SCC(=O)Nc3ccc(F)cc3)n2Cc2ccccc2)n(C)c1=O,-23.1%,–
CCOc1cccc(CNC(=O)c2ccc(N3CCCC3)c(NC(=O)Nc3ccccc3CC)c2)c1,6.88%,–
COC(=O)CCc1sc(Nc2ccc(Br)cc2)nc1-c1ccc(OC)cc1,–,8.91 µM [quencher] (active)
COC(=O)c1sccc1S(=O)(=O)N(CC(=O)Nc1ccc(C)c(F)c1)c1ccc(C)c(C)c1,-26.5%,–
CCC(=O)Nc1cccc(C(=O)OCc2cc(=O)n3nc(CC)sc3n2)c1,1.65%,–
O=C(Nc1ccc2nccnc2c1)c1ccco1,1.38%,–
O=C(Cn1cc(SCc2cccc(Cl)c2)c2ccccc21)N1CCCCC1,-24.4%,–
S=C(NCCc1ccccc1)N1CCCCC1,-5.45%,–
CCCN(C(=O)Cn1ncc2c([nH]c3ccc(C)cc32)c1=O)c1ccccc1C,-19.4%,–
O=C(O)c1ccc(NC(=O)c2cn(-c3ccccc3)nc2-c2ccc(Cl)cc2)cc1,-7.53%,–
COc1cccc(NC(=O)Nc2nnc(N3CCCCC3C)s2)c1 (stereo not drawn),–,12.6 µM [quencher] (active)
COc1ccc(-c2cn3nc(N4CCC(C(=O)Nc5cccc(C)c5C)CC4)sc3n2)cc1,-15.3%,–
COc1cc(/C=N/Nc2nc3ccccc3s2)ccc1O,–,12.6 µM [quencher] (active)
CCOC(=O)C1=C(C)N=C2c3ccccc3C(=O)C2C1c1ccc(Br)cc1 (stereo not drawn),–,11.2 µM [quencher] (active)
Fc1ccc(C(Nc2ccc(Cl)c(C(F)(F)F)c2)c2nnc(-c3ccccc3)o2)cc1 (stereo not drawn),-22.3%,–
CCOCCc1nn2c(=O)cc(COC(=O)CNC(=O)c3ccc(C(C)(C)C)cc3)nc2s1,-6.12%,–
CN(C)c1cccc(C(=O)Nc2nc3ccc(S(=O)(=O)NC(C)(C)C)cc3s2)c1,-26.9%,–
COc1ccc(CCNC(=O)C(=O)NCC(c2ccco2)S(=O)(=O)c2cccs2)cc1OC (stereo not drawn),-16.5%,–
COc1ccc(-c2csc(NC(=O)c3ccc(N4C(=O)CCC4=O)cc3)n2)cc1OC,-6.64%,–

Structure (SMILES),"activity change, negative = decrease",Potency
CCN(CC)CC(=O)c1c[nH]c2ccc(OC)cc12,-29.7%,–
COc1ccccc1Cc1nc2ccccc2nc1SCC(=O)N1CCCc2ccccc21,-9.37%,–
O=C(Nc1c2c(nc3ccccc13)CCCC2)c1ccccc1Br,-1.32%,–
CCc1ccc(NC(=O)N2CCN(C(=O)c3nsc4ccccc34)CC2)cc1,-9.11%,–
Cc1cccc(C(=O)Nc2ccc(-c3nc4ncccc4o3)cc2C)c1,-4.09%,–
COc1cc(/C=N\Nc2nc(-c3cccs3)c(NC(C)=O)s2)ccc1O,–,17.8 µM [quencher] (active)
COc1ccc(C)cc1NC(=O)NCc1ccccn1,2.13%,–
COc1ccc(NC(=O)c2ccc3nc(C(C)C)oc3c2)cc1OC,-10.9%,–
Cc1ccc(-n2ncc(C(=O)N(C)Cc3ccccc3)c2-n2cccc2)cc1,-3.21%,–
O=C(CSc1nc2ccccc2s1)Nc1ccc(C(=O)O)cc1,-1.03%,–
CCOc1ccccc1Oc1cn[nH]c1-c1ccc(OC)cc1O,–,12.6 µM [quencher] (active)
O=C(Nc1nc(-c2ccc(-c3ccccc3)cc2)cs1)c1cnccn1,-17.8%,–
CSc1nc(=O)c2c(n1C)NC(=O)CC2c1ccccc1OC(C)C (stereo not drawn),6.57%,–
O=C(NC(=S)Nc1cccc2c(O)cccc12)c1cccc(Br)c1,–,11.2 µM [quencher] (active)
Cc1[nH]c2ccccc2c1CCN(Cc1cccs1)C(=S)NC(C)(C)C,-17.2%,–
COc1ccccc1CC(=O)Nc1ccc([N+](=O)[O-])cc1OC,-24.8%,–
COc1ccc2nc(Nc3nc(-c4cc5ccccc5oc4=O)cs3)sc2c1,-9.89%,–
Cc1cc(NC(=O)c2cccc(Cl)c2)ccc1-c1cc2ccccc2oc1=O,-26.8%,–
O=c1cc(O)nc(SCc2ccccc2Cl)[nH]1,-4.9%,–
Cc1cc(C)cc(-n2ccnc2SCC(=O)Nc2nc3ccccc3s2)c1,-11.2%,–
COc1ccc(CCNC(=O)c2nn(C)c3c2CSc2ccccc2-3)cc1OC,–,10 µM [quencher] (active)

Structure (SMILES),"activity change, negative = decrease",Potency
CC1=Nc2cc(C(=O)NCc3ccc(C)cc3)ccc2Sc2ccc(Cl)cc21,-15.9%,–
CCOC(=O)c1ccc(CSc2nnc3cc(C)c4ccccc4n23)cc1,-23.9%,–
O=[N+]([O-])c1cc(Br)c(O)c(/C=N/Nc2nc3ccccc3s2)c1,–,7.94 µM [quencher] (active)
O=C(CSCc1cnn(-c2ccccc2)c1-n1cccc1)NCc1ccccc1Br,-5.24%,–
COc1cc(/C=N/NC(=O)CCc2n[nH]c(=O)[nH]c2=O)ccc1O,4.76%,–
Cc1nn(CC(=O)NCCc2ccccc2)c(=O)c2c1sc1ccccc12,8.41%,–
CCOC(=O)c1c(C)[nH]c(CCC(=O)NCCCN2CCN(c3cc(C)ccc3C)CC2)c1C,-23.4%,–
Cc1ccc(C)c(N2CCN(C(=O)C3CCC(CNS(=O)(=O)c4cccs4)CC3)CC2)c1 (stereo not drawn),-20%,–
O=C(Nc1ccccc1)Nc1nc2ccccc2s1,-24.8%,–
CN=c1scc(-c2cc(OC)ccc2OC)n1/N=C/c1c(C)[nH]c2ccccc12,–,12.6 µM [quencher] (active)
O=C(CC1SC(=Nc2ccccc2)N(Cc2ccccn2)C1=O)Nc1cccc(Cl)c1 (stereo not drawn),–,10 µM [quencher] (active)
CN(C)CCCNC(=O)c1ccc2[nH]c3ccccc3c2c1,0.618%,–
COc1cccc(NC(=S)N(CCc2c(C)[nH]c3ccccc23)Cc2ccco2)c1,–,12.6 µM [quencher] (active)
CC(=O)Nc1nc(C)c(-c2csc(Nc3ccc(S(N)(=O)=O)cc3)n2)s1,-27.7%,–
CC(C)(C)c1ccc(C(=O)NCC(c2ccc(Cl)cc2)N2CCOCC2)cc1 (stereo not drawn),-15%,–
CCOc1cc(-c2cc(-c3ccc(OC)cc3)nc(N)c2C#N)ccc1O,-26%,–
COc1ccc(-c2nc3scc(CCNS(=O)(=O)c4cc(F)ccc4OC)n3n2)cc1OC,-16.3%,–
CCSc1nc(-c2ccc(OC)cc2)cc(-c2ccc(OC)cc2)c1C#N,-20.3%,–
Cc1ccc2onc(CC(=O)N3CCN(c4ccc(Cl)cc4)CC3)c2c1,2.99%,–
Cc1cccc(NC(=O)c2ccc3nc(C(C)C)oc3c2)c1C,0.976%,–
O=S(=O)(c1ccc2nc(N3CCN(c4cccc(Cl)c4)CC3)ccc2c1)N1CCCCC1,-10.5%,–
